T1: UNK ZnF1-6 (called full-length) (human, UniProt Q9C0B0 30-357)
T1 sequence: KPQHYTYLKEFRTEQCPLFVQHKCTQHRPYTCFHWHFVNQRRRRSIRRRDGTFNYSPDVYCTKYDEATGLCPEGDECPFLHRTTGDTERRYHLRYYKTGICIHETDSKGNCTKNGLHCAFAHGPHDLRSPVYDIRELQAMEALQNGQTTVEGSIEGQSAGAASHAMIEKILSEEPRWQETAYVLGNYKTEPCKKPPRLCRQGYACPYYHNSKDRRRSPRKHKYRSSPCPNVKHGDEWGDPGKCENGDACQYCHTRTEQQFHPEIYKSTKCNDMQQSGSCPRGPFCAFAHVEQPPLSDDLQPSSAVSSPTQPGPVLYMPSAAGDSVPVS

B1: chr1:42176760:42176861:-|3pUTR|ENSG00000198815|msi1|FALSE|bound_elsewhere (ssRNA)
RNA: GGGAGUUCUACAGUCCGACGAUCGUCGCUCAGAUGUCCUUUGAAGUGGGAGGGAAUCAAUCCGGGGAUAAUUUCAAAUGGAAUAGAGUAUUUUGAUAUUGUUCAUUCAGAGGGUGAUGUGUACAUAUCUAUAUUGUAUAUAUGCAACAGAGGAUUGAGCAUCA
B2: chr8:108778973:108784180:-|three_prime_utr|ENSG00000164841|control|control|control (ssRNA)
RNA: GGGAGUUCUACAGUCCGACGAUCAAGUUUAUUUCACAAACCAACAGCCAGUAAGUGUUUUUGUUCUCUAUGUGUCUUCUAUUUAGAAGAAAAGCCAUGUAAGAUGUAUAAGAAACCACAACCAGCCACACCUAUCCUUCUGAACAACAGAGGAUUGAGCAUCA
B3: ENSG00000072803:stop:overlap|stop_codon|ENSG00000072803|stop_codon|NA|stop_codon (ssRNA)
RNA: GGGAGUUCUACAGUCCGACGAUCCUGGAUACAGUAAACGGAAAGAAUCUUGGAAGAUGCUUGACUGCUGUCUUUUCUCAGACUAGUCUGAAAGGGAAAACCCCCAUUCAUUCUGGAUUGGUGGAUCUGAAGUACAAAAUAUUUCAACAGAGGAUUGAGCAUCA
B4: chrX:47571900:47572933:-|three_prime_utr|ENSG00000008056|control|control|control (ssRNA)
RNA: GGGAGUUCUACAGUCCGACGAUCAAACCUGACUCCUCCUGGCCCUAAAUCCGGUUCUCACAUGUGGAAUCCCCAAGUCCUUUUAGAACCCCACUCGUGGUCACUUCAGGAUCUACUUCUGUUUUAGAACCUCCACAUUCCUGACAACAGAGGAUUGAGCAUCA
B5: chr1:161190761:161190881:-|3pUTR|ENSG00000158859|msi1|total|mutant (ssRNA)
RNA: GGGAGUUCUACAGUCCGACGAUCUGCGGGUCACAGGAGGGAGGGGGAAGGCAGGGAGGGCCUGGGCCCCAGUUGUAUUUAUUCCGUAUUUAUUCACUUUUAUUCCGCACCAGGGAAGGGGACAAGGACCCGGGUCCUGGGGAACAACAGAGGAUUGAGCAUCA
B6: chr15:93024873:93024975:+|3pUTR|ENSG00000173575|unk|total|mutant (ssRNA)
RNA: GGGAGUUCUACAGUCCGACGAUCGGUCCAGCUCUGAUUCGGGUCACCACUCCUGCACUUUGGCACCCCAUCCCAUUCCAGCCCCGUUCUGGCCUCCCACUUUGACGGGCACUUGGAGGAGGAGCUGACUGUGUGUGUACCAGCCAACAGAGGAUUGAGCAUCA
B7: chr4:87473334:87473774:-|three_prime_utr|ENSG00000152583|control|control|control (ssRNA)
RNA: GGGAGUUCUACAGUCCGACGAUCCUUUCCAGCAUCCUCCUCUGUUCUAACCACUUCAGAAAUAUAUGCAGCUGUGAUACUUGUAGAUUUAUAUUUAGCAAAAUGUUAGCAUGUAUGACAAGACAAUGAGAGUAAUUGCUUGACCAACAGAGGAUUGAGCAUCA
B8: chr5:180576808:180576909:+|3pUTR|ENSG00000113300|unk|total|mutant (ssRNA)
RNA: GGGAGUUCUACAGUCCGACGAUCUAUUUUCCGUGUCCUAAAUAAUUUUCAAUAAUCUAUAAUCCCUAAAAUGCAAUAAAAACCCGUAUGUUUUCACGGUGUAUAUUUUUUUUCAAAAAUUCUGUAACAAAUAUAUUUAAUGUGCAACAGAGGAUUGAGCAUCA
B9: chr8:37861146:37861251:-|3pUTR|ENSG00000156675|unk|FALSE|unique (ssRNA)
RNA: GGGAGUUCUACAGUCCGACGAUCCUGUGCAGAGCAAGAAGAUGAUACUUAUUUUUGAAUUUGUAUUUUUAAAACUAGAUUUAUAGACUUUUUUUUUUUUUAACUAGGGCACUUGCUUCCUUCUUAGCUAAAAGCACCAGCUGACAACAGAGGAUUGAGCAUCA
B10: chr19:18196783:18197469:-|three_prime_utr|ENSG00000105649|control|control|control (ssRNA)
RNA: GGGAGUUCUACAGUCCGACGAUCACUACCCGGGCCUGACCCGGCCCCUACCAGCCACGGGCACAAGACCCCUGCUCCUGACUUAGCCCGUCACCCUUAUUUAUUAUUGUAGCUAUUUAUUUAUUUAUUGAAGAUGUCCCCCAGCAACAGAGGAUUGAGCAUCA
B11: chr7:80742902:80743013:-|3pUTR|ENSG00000075223|msi1_unk|total|mutant (ssRNA)
RNA: GGGAGUUCUACAGUCCGACGAUCUCAGAGUCACAGUUCCCUUUAUUUCACAUAAGCCCAAACUGACCGACAGUAACGGUGUUCCGUUUUAUACUAUAUUUGUGCUAUUUAAUUCUUUCUAUUUUCACAAUUAUUAAAUUGUGUCAACAGAGGAUUGAGCAUCA
B12: chr19:39539560:39539696:-|CDS|ENSG00000176396|unk|FALSE|unique (ssRNA)
RNA: GGGAGUUCUACAGUCCGACGAUCCGGGAACGGAGGCCUGGCUGCGUUGCCCUAUCUCCGUCUCCGCCACCCACUUAGCGUUUUAGGCAUCAAUUACCAGCAGUUUCUCCGCCACUAUCUGGAAAAUUACCCGAUUGCUCCCGGCAACAGAGGAUUGAGCAUCA
B13: ENSG00000181035:stop:overlap|stop_codon|ENSG00000181035|stop_codon|NA|stop_codon (ssRNA)
RNA: GGGAGUUCUACAGUCCGACGAUCUGGGCAUCAGCUUCACCACCUUCGACCUCAUGCAGAUCCUGCUGCGGCACCUGCAGAGCUAGGGGACCCUGAGCUGCUCUCAGGACGGUGGACCGGUGACCCCUUUGUAUUCUGGGCCCACAACAGAGGAUUGAGCAUCA
B14: chr5:180576808:180576909:+|3pUTR|ENSG00000113300|unk|FALSE|unique (ssRNA)
RNA: B8 RNA with C83U, C84A
B15: chr7:20412070:20412171:+|3pUTR|ENSG00000105855|msi1|total|mutant (ssRNA)
RNA: GGGAGUUCUACAGUCCGACGAUCCUUUUUUUUUAUAAUAAACUUCCAAGAUUUGCUGUCUUCCAGCACUUGAGUUAAAGUACCCGAUACUGCAUUUUGAUGAAGACUAACCCCAUCUCAUAUUCUACCCUAAAGAGAACUGAACAACAGAGGAUUGAGCAUCA
B16: chr1:161190761:161190881:-|3pUTR|ENSG00000158859|msi1|FALSE|unique (ssRNA)
RNA: B5 RNA with C83U, C84A, C104U, C105A, C129U, C130A

Substitutions are numbered along the chain they refer to. In all, about 5,800 sequences were measured (“enrichment r”: median about 0.68, highest 2% from about 11 on). The list comes from a sample in which the highest values are over-represented; it also holds similar and randomly drawn sequences.

The target in the test is T1, UNK ZnF1-6 (called full-length). Put plainly: nsRBNS (natural sequence RNA bind-n-seq); RBNS binding buffer (assumed for nsRBNS): 25 mM Tris pH 7.5, 150 mM KCl, 3 mM MgCl2, 0.01% Triton X-100, 500 ug/ml BSA, 20 U/ml SUPERase-In, 4 C; UNK is unkempt and MSI1 is Musashi-1; names of the RNAs are library labels; protein concentration not given here; high values mean tight binding.
As for B1, the binding signal was 1.26 enrichment R.

Turning to B2, the binding signal came out at 0.507 enrichment R.

As for B3, the binding signal came out at 1.04 enrichment R.

Molecule B4 displayed a binding signal of 0.975 enrichment R.

Consider B5, for which the binding signal was 2.05 enrichment R.

Molecule B6 displayed a binding signal of 4.11 enrichment R.

B7 gave a binding signal of 2.1 enrichment R.

In turn, B8 had a binding signal of 10.6 enrichment R.

In turn, B9 registered a binding signal of 53.1 enrichment R.

In the case of B10, the binding signal is 66 enrichment R.

B11 gave a binding signal of 1.71 enrichment R.

On to B12, for which the binding signal amounted to 1.3 enrichment R.

B13: the binding signal came to 1.2 enrichment R.

Molecule B14 had a binding signal of 20.9 enrichment R.

B15 had a binding signal of 0.911 enrichment R.

As to B16, the binding signal worked out at 32.9 enrichment R.

The record behind these values is PMC12136788.
